Assay results reported in PubChem BioAssay AID1159580 (chemical genetic matrix, 2015).
Where “and” joins values, the source holds several entries; their conditions need not be identical. Equal entries are not always repeated. In all, about 5,500 compounds went through this assay and about 2,000 (36%) were called active. Roughly 18% stayed inconclusive and do not appear here. Rule as the data show it: active = normalized growth mostly below about 0.91 (no sharp cut-off); inconclusive = no clear call, values can overlap the other calls; inactive = mostly above about 0.92. The list shows a part of the results.

Assay: chemical genetic growth profiling, strain panel (AID 1159580);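 also: tested at 20 µM; growth read once vehicle control cultures reached saturation at 30 °C; 1 = growth at the plate median or of vehicle wells; lower values mean less growth of the strain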
Details: S. cerevisiae deletion strains, growth OD

Measured: normalized growth

Cc1cc(C)nc(NS(=O)(=O)c2ccc(N)cc2)n1
inactive: locus YAL013W, strain DEP1, active compounds read low 0.998 | locus YAL021C, strain ccr4, active compounds read low 0.957 | locus YAL026C, strain drs2, active compounds read low 0.974 | locus YAL030W, strain snc1, active compounds read low 0.972 | locus YBL061C, strain skt5, active compounds read low 0.985 | locus YBR009C, strain hhf1, active compounds read low 0.934 | locus YBR021W, strain FUR4, active compounds read low 1.01 | locus YBR023C, strain chs3, active compounds read low 0.982 | locus YBR171W, strain sec66, active compounds read low 0.989 | locus YBR229C, strain ROT2, active compounds read low 0.999 | locus YBR231C, strain swc5, active compounds read low 0.998 | locus YBR279W, strain paf1, active compounds read low 0.982 | locus YCL011C, strain gbp2, active compounds read low 0.96 | locus YCL016C, strain dcc1, active compounds read low 0.966 | locus YCL029C, strain bik1, active compounds read low 0.981 | locus YCL069W, strain vba3, active compounds read low 0.969 | locus YCR088W, strain abp1, active compounds read low 0.965 | locus YDL005C, strain med2, active compounds read low 0.969 | locus YDL035C, strain GPR1, active compounds read low 0.988 | locus YDL040C, strain nat1, active compounds read low 0.98 | locus YDL074C, strain BRE1, active compounds read low 1.01 | locus YDL101C, strain DUN1, active compounds read low 0.99 | locus YDL134C, strain PPH21, active compounds read low 0.996 | locus YDL185W, strain tfp1, active compounds read low 0.938 | locus YDL192W, strain arf1, active compounds read low 0.963 | locus YDR001C, strain nth1, active compounds read low 0.963 | locus YDR069C, strain doa4, active compounds read low 0.991 | locus YDR101C, strain arx1, active compounds read low 1 | locus YDR137W, strain rgp1, active compounds read low 0.981 | locus YDR150W, strain NUM1, active compounds read low 0.999 | locus YDR159W, strain sac3, active compounds read low 0.914 | locus YDR162C, strain NBP2, active compounds read low 0.981 | locus YDR195W, strain ref2 0.959 | locus YDR297W, strain sur2, active compounds read low 0.983 | locus YDR318W, strain mcm21, active compounds read low 0.964 | locus YDR334W, strain swr1, active compounds read low 0.985 | locus YDR335W, strain msn5, active compounds read low 0.977 | locus YDR388W, active compounds read low 0.967 | locus YDR392W, strain spt3, active compounds read low 0.91 | locus YDR502C, strain sam2, active compounds read low 0.98 | locus YEL003W, strain gim4, active compounds read low 0.967 | locus YEL037C, strain rad23, active compounds read low 0.983 | locus YEL061C, strain CIN8 (second series), active compounds read low 0.972 | locus YEL061C, strain CIN8, active compounds read low 1 | locus YER015W, strain faa2, active compounds read low 0.996 | locus YER016W, strain bim1, active compounds read low 0.96 | locus YER110C, active compounds read low 0.99 | locus YER111C, strain swi4, active compounds read low 0.965 | locus YER155C, strain BEM2 (second series), active compounds read low 1.01 | locus YER155C, strain BEM2, active compounds read low 0.996 | locus YER167W, strain BCK2, active compounds read low 0.995 | locus YFR010W, strain ubp6, active compounds read low 0.996 | locus YGL078C, strain dbp3, active compounds read low 0.977 | locus YGL086W, strain mad1, active compounds read low 1 | locus YGL167C, strain pmr1, active compounds read low 0.977 | locus YGL173C, strain kem1, active compounds read low 0.979 | locus YGL227W, strain vid30, active compounds read low 0.988 | locus YGL240W, strain doc1, active compounds read low 1.01 | locus YGL248W, strain PDE1, active compounds read low 0.998 | locus YGL253W, strain hxk2, active compounds read low 0.968 | locus YGR135W, strain pre9, active compounds read low 0.995 | locus YGR229C, strain SMI1, active compounds read low 0.989 | locus YGR252W, strain gcn5, active compounds read low 1.17 | locus YHR013C, strain ard1, active compounds read low 0.92 | locus YHR027C, strain rpn1, active compounds read low 0.973 | locus YHR030C, strain SLT2, active compounds read low 0.995 and 0.954 | locus YHR079C, strain IRE1 (second series), active compounds read low 0.97 | locus YHR079C, strain IRE1, active compounds read low 0.981 | locus YHR094C, strain hxt1, active compounds read low 0.968 | locus YHR129C, strain ARP1, active compounds read low 0.997 | locus YHR142W, strain chs7, active compounds read low 0.968 | locus YHR200W, strain rpn10, active compounds read low 0.98 | locus YIL066C, strain RNR3, active compounds read low 1.01 | locus YIL073C, strain SPO22, active compounds read low 0.842 | locus YIL125W, strain kgd1, active compounds read low 0.954 | locus YIR030C, strain dcg1, active compounds read low 0.983 | locus YJL092W, strain hpr5, active compounds read low 0.981 | locus YJL095W, strain BCK1 (second series), active compounds read low 0.983 | locus YJL095W, strain BCK1, active compounds read low 1.02 and 0.967 | locus YJL115W, strain asf1, active compounds read low 0.968 | locus YJL129C, strain trk1, active compounds read low 0.98 | locus YJL134W, strain LCB3, active compounds read low 0.985 | locus YJL154C, strain vps35, active compounds read low 0.978 | locus YJL164C, strain tpk1, active compounds read low 0.963 | locus YJL166W, strain qcr8, active compounds read low 1.01 | locus YJL168C, strain set2, active compounds read low 0.977 | locus YJL187C, strain SWE1 (second series), active compounds read low 0.987 | locus YJR043C, strain POL32, active compounds read low 1
